Source: paper PMC11006913
Substitutions are numbered along the chain they refer to.

Tests used:
Test in all cases: PBM; 200 nM protein, PBS
Conditions in all cases: dsDNA, one strand shown
[1] = biological target: SHOX (Homo sapiens, UniProt O15266 103-189)
[2] = biological target: T1, VENTX (Homo sapiens, UniProt O95231 78-163, R121Q)
T1 sequence: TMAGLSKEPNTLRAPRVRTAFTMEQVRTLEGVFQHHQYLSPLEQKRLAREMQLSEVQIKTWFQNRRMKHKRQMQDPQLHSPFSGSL

[3] = biological target: T2, VENTX (Homo sapiens, UniProt O95231 78-163)
T2 sequence: T1 sequence with Q44R

[4] = biological target: T3, PAX4 (Homo sapiens, UniProt O43316 9-242, R200K)
T3 sequence: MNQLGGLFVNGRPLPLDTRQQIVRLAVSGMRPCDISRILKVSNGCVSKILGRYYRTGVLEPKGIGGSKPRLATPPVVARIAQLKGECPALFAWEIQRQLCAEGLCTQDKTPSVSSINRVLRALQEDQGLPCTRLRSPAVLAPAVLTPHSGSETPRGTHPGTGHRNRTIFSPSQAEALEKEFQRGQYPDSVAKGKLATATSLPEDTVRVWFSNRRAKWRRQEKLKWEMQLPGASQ

[5] = biological target: T4, VENTX (Homo sapiens, UniProt O95231 78-163, Y115F)
T4 sequence: T1 sequence with Y38F, Q44R

[6] = biological target: T5, PAX4 (Homo sapiens, UniProt O43316 9-242)
T5 sequence: T3 sequence with K192R

[7] = biological target: HESX1 (Homo sapiens, UniProt Q9UBX0 95-180)
HESX1 (Homo sapiens, UniProt Q9UBX0 95-180), sequence (Q9UBX0 95-180): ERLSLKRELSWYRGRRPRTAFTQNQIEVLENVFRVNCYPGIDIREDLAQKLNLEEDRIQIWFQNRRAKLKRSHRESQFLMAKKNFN

[8] = biological target: MSX2 (Homo sapiens, UniProt P35548 130-214, R199I)
MSX2 (Homo sapiens, UniProt P35548 130-214, R199I), sequence (P35548 130-214 R199I): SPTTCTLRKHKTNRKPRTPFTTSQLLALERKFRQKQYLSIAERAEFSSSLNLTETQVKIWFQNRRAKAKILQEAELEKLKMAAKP

[9] = biological target: T6, PAX4 (Homo sapiens, UniProt O43316 9-242, R200Q)
T6 sequence: T3 sequence with K192Q

[10] = biological target: SHOX (Homo sapiens, UniProt O15266 103-189, R173C)
SHOX (Homo sapiens, UniProt O15266 103-189, R173C), sequence (O15266 103-189 R173C): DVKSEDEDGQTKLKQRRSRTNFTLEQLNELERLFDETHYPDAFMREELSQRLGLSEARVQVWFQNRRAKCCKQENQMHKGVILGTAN

[11] = biological target: T7, PAX4 (Homo sapiens, UniProt O43316 9-242, F177V)
T7 sequence: T3 sequence with F169V, K192R

[12] = biological target: MSX2 (Homo sapiens, UniProt P35548 130-214)
MSX2 (Homo sapiens, UniProt P35548 130-214), sequence (P35548 130-214): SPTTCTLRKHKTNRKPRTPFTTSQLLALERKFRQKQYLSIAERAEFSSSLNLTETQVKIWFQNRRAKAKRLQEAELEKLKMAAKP

[13] = biological target: T8, PAX4 (Homo sapiens, UniProt O43316 9-242, F177Y)
T8 sequence: T3 sequence with F169Y, K192R

[14] = biological target: VAX1 (Homo sapiens, UniProt Q5SQQ9 86-172)
VAX1 (Homo sapiens, UniProt Q5SQQ9 86-172), sequence (Q5SQQ9 86-172): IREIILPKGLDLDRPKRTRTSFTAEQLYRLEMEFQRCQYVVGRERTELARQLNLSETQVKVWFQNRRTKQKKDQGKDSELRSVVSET

[15] = biological target: HESX1 (Homo sapiens, UniProt Q9UBX0 95-180, P111T)
HESX1 (Homo sapiens, UniProt Q9UBX0 95-180, P111T), sequence (Q9UBX0 95-180 P111T): as the sequence (Q9UBX0 95-180) above, with P17T counted along it

[16] = biological target: MSX2 (Homo sapiens, UniProt P35548 130-214, F161Y)
MSX2 (Homo sapiens, UniProt P35548 130-214, F161Y), sequence (P35548 130-214 F161Y): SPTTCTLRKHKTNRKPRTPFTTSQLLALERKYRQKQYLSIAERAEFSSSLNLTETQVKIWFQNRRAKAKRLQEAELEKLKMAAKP

[17] = biological target: HESX1 (Homo sapiens, UniProt Q9UBX0 95-180, F115L)
HESX1 (Homo sapiens, UniProt Q9UBX0 95-180, F115L), sequence (Q9UBX0 95-180 F115L): as the sequence (Q9UBX0 95-180) above, with F21L counted along it

[18] = biological target: VAX1 (Homo sapiens, UniProt Q5SQQ9 86-172, T142I)
VAX1 (Homo sapiens, UniProt Q5SQQ9 86-172, T142I), sequence (Q5SQQ9 86-172 T142I): as the sequence (Q5SQQ9 86-172) above, with T57I counted along it

[19] = biological target: T9, PAX4 (Homo sapiens, UniProt O43316 9-242, R227W)
T9 sequence: T3 sequence with K192R, R219W

[20] = biological target: VAX1 (Homo sapiens, UniProt Q5SQQ9 86-172, K157R)
VAX1 (Homo sapiens, UniProt Q5SQQ9 86-172, K157R), sequence (Q5SQQ9 86-172 K157R): as the sequence (Q5SQQ9 86-172) above, with K72R counted along it

SHOX (Homo sapiens, UniProt O15266 103-189), sequence (O15266 103-189): as the sequence (O15266 103-189 R173C) above, with C71R counted along it

Sequence | binding signal [1] | binding signal [2] | binding signal [3] | binding signal [4] | binding signal [5] | binding signal [6] | binding signal [7] | binding signal [8] | binding signal [9] | binding signal [10] | binding signal [11] | binding signal [12] | binding signal [13] | binding signal [14] | binding signal [15] | binding signal [16] | binding signal [17] | binding signal [18] | binding signal [19] | binding signal [20]
AATTAATA | 12 upbm affinity estimate (log intensity, higher = more binding, comparable within an allelic series) | 11.9 upbm affinity estimate (log intensity, higher = more binding, comparable within an allelic series) | 12.3 upbm affinity estimate (log intensity, higher = more binding, comparable within an allelic series) | 12 upbm affinity estimate (log intensity, higher = more binding, comparable within an allelic series) | 11.6 upbm affinity estimate (log intensity, higher = more binding, comparable within an allelic series) | 12.5 upbm affinity estimate (log intensity, higher = more binding, comparable within an allelic series) | 12.1 upbm affinity estimate (log intensity, higher = more binding, comparable within an allelic series) | 12.5 upbm affinity estimate (log intensity, higher = more binding, comparable within an allelic series) | 12.3 upbm affinity estimate (log intensity, higher = more binding, comparable within an allelic series) | 9.56 upbm affinity estimate (log intensity, higher = more binding, comparable within an allelic series) | 10.8 upbm affinity estimate (log intensity, higher = more binding, comparable within an allelic series) | 13.5 upbm affinity estimate (log intensity, higher = more binding, comparable within an allelic series) | 11.2 upbm affinity estimate (log intensity, higher = more binding, comparable within an allelic series) | 12.9 upbm affinity estimate (log intensity, higher = more binding, comparable within an allelic series) | 10.8 upbm affinity estimate (log intensity, higher = more binding, comparable within an allelic series) | 13.2 upbm affinity estimate (log intensity, higher = more binding, comparable within an allelic series) | 8.27 upbm affinity estimate (log intensity, higher = more binding, comparable within an allelic series) | 12.8 upbm affinity estimate (log intensity, higher = more binding, comparable within an allelic series) | 11.2 upbm affinity estimate (log intensity, higher = more binding, comparable within an allelic series) | 12.5 upbm affinity estimate (log intensity, higher = more binding, comparable within an allelic series)
ATAATTAA | 12.7 upbm affinity estimate (log intensity, higher = more binding, comparable within an allelic series) | 12.1 upbm affinity estimate (log intensity, higher = more binding, comparable within an allelic series) | 12.5 upbm affinity estimate (log intensity, higher = more binding, comparable within an allelic series) | 11.9 upbm affinity estimate (log intensity, higher = more binding, comparable within an allelic series) | 12 upbm affinity estimate (log intensity, higher = more binding, comparable within an allelic series) | 12.4 upbm affinity estimate (log intensity, higher = more binding, comparable within an allelic series) | 13.3 upbm affinity estimate (log intensity, higher = more binding, comparable within an allelic series) | 13 upbm affinity estimate (log intensity, higher = more binding, comparable within an allelic series) | 12.3 upbm affinity estimate (log intensity, higher = more binding, comparable within an allelic series) | 10.3 upbm affinity estimate (log intensity, higher = more binding, comparable within an allelic series) | 10.8 upbm affinity estimate (log intensity, higher = more binding, comparable within an allelic series) | 13.9 upbm affinity estimate (log intensity, higher = more binding, comparable within an allelic series) | 11.2 upbm affinity estimate (log intensity, higher = more binding, comparable within an allelic series) | 13.5 upbm affinity estimate (log intensity, higher = more binding, comparable within an allelic series) | 12 upbm affinity estimate (log intensity, higher = more binding, comparable within an allelic series) | 13.5 upbm affinity estimate (log intensity, higher = more binding, comparable within an allelic series) | 8.29 upbm affinity estimate (log intensity, higher = more binding, comparable within an allelic series) | 13.7 upbm affinity estimate (log intensity, higher = more binding, comparable within an allelic series) | 11.2 upbm affinity estimate (log intensity, higher = more binding, comparable within an allelic series) | 13.5 upbm affinity estimate (log intensity, higher = more binding, comparable within an allelic series)
